{"source": "ChEMBL document CHEMBL3988442", "about": "“University of Dundee, Small-Polar-MMV Screening Library” (2021)", "data": [{"target": "T1, Aspartate--tRNA(Asp/Asn) ligase (Mycobacterium tuberculosis (strain ATCC 25618 / H37Rv)) (UniProt P9WFW3)", "T1 sequence (whole entry)": "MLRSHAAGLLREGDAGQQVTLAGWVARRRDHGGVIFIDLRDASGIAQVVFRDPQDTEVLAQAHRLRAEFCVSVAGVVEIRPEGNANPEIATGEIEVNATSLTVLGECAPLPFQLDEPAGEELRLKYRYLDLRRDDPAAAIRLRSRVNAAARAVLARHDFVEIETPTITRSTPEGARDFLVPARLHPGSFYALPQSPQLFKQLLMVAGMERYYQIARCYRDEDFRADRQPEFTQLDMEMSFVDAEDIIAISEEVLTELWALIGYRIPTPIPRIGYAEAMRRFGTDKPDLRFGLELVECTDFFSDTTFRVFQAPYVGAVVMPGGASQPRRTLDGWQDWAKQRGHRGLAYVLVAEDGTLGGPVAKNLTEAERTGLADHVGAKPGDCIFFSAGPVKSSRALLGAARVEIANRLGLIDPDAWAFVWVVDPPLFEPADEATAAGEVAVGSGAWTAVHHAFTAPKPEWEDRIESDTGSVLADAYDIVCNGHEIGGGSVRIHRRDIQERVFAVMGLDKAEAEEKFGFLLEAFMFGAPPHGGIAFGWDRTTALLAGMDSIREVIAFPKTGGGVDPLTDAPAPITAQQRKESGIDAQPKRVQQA", "experiment": "Assay for Asp RNA synthetase-1 from Mycobacterium tuberculosis", "assay_type": "functional", "design": "scale not given: direction of the effect not stated beside the values", "conditions": "30 µM", "units": {"Percent Effect": "%"}, "values": [{"compound": "O=C(CCCNC(=O)C1CC1)Nc1cnn(-c2ccccc2Cl)c1", "Percent Effect": -4.78}, {"compound": "CC(O)CN1CCC(CNCc2ccc(S(C)(=O)=O)cc2)CC1", "note": "(stereo not given)", "Percent Effect": 3.1}, {"compound": "COc1ncccc1NC(=O)C1CCS(=O)(=O)C1", "note": "(stereo not given)", "Percent Effect": -3.61}, {"compound": "O=C(c1cccs1)N1CCC2(C1)c1ccccc1S(=O)(=O)N2CC1CC1", "note": "(stereo not given)", "Percent Effect": -6.49}, {"compound": "CC(C)N1CCC(CNCc2c[nH]nc2C(C)(C)C)C1", "note": "(stereo not given)", "Percent Effect": 7.32}, {"compound": "CCn1cc(CN2CCCn3nc(CNC(=O)C4CCC4)cc3C2)cn1", "Percent Effect": 4.07}, {"compound": "COCCCC1CCCN(C(=O)CCc2cc(O)no2)C1", "note": "(stereo not given)", "Percent Effect": -7.41}, {"compound": "COCC1CCN(c2cc(C3CN(C)CCO3)nc(C)n2)CC1", "note": "(stereo not given)", "Percent Effect": -1.84}, {"compound": "Cc1ccccc1N1CCCN(C(=O)CCCS(N)(=O)=O)CC1", "Percent Effect": 6.58}, {"compound": "CCOc1ccc(CNCCCn2ccnc2)cc1Br", "Percent Effect": -5.78}, {"compound": "Cc1ccc(N2CCC3(CC2)CC(OCC(=O)N(C)C)CO3)nn1", "note": "(stereo not given)", "Percent Effect": -2.52}, {"compound": "Cc1cnn(CC2CCCCN2CCn2cncn2)c1", "note": "(stereo not given)", "Percent Effect": -2.34}, {"compound": "CNC(=O)C1CCN(C(=O)c2cccn2Cc2cccs2)CC1", "Percent Effect": 0.91}, {"compound": "Cc1cccc(N2CCN(CCCNC(=O)c3nccn3C)CC2)c1", "Percent Effect": -3.22}, {"compound": "Cn1cccc1C(=O)N1CC[C@H]2C[C@@H](c3ccncn3)O[C@@H]2C1", "Percent Effect": -6.89}, {"compound": "Cc1nc(COc2cccc(C#N)c2)no1", "Percent Effect": -0.618}, {"compound": "COC[C@@]12CCO[C@@H]1CCN(C(=O)COc1ccccc1OC)C2", "Percent Effect": 4.72}, {"compound": "Cn1c(Nc2cn[nH]c2)c(C#N)c(=O)n(C)c1=O", "Percent Effect": -0.24}, {"compound": "COc1ccccc1CC(=O)NCc1c(C)nc2cc(=O)[nH]n2c1C", "Percent Effect": -0.878}, {"compound": "c1ccc2cc(OCCN3CCn4c(nnc4C4CC4)C3)ccc2c1", "Percent Effect": 3.95}, {"compound": "O=C(NCCc1coc(-c2ccc(F)cc2)n1)NC1CCC(O)CC1", "note": "(stereo not given)", "Percent Effect": -3.81}, {"compound": "CC(C)(C)c1cnc(CN2CCC[C@H]2CO)o1", "Percent Effect": -4.22}, {"compound": "Cc1cnn(CC2CN(CC(=O)N(C)c3nccs3)CCO2)c1", "note": "(stereo not given)", "Percent Effect": -6.72}, {"compound": "CCn1cnnc1C1CCN(C(=O)COc2ccccc2)CC1", "Percent Effect": -1.18}, {"compound": "CC(C)c1cc(NC(=O)CN2CCc3c(nc(C(C)C)n3C)C2)on1", "Percent Effect": -3.67}, {"compound": "Fc1cccc(N2CCCC3(C2)CN(c2ncccn2)CCO3)c1", "note": "(stereo not given)", "Percent Effect": 2.81}, {"compound": "Cc1ccoc1C(=O)NC1CCN(Cc2csc3c(F)cccc23)CC1", "Percent Effect": -0.83}, {"compound": "COc1ccc(OCc2sc(C3(O)CCCNCC3)nc2C)cc1", "note": "(stereo not given)", "Percent Effect": 5.08}, {"compound": "CCn1cc2c(n1)CN(CC1CC1)CC2COCC1CC1", "note": "(stereo not given)", "Percent Effect": -2.72}, {"compound": "Cc1cc2c(=O)n3c(nc2s1)CCN(C(=O)c1scnc1C)CC3", "Percent Effect": -1.56}, {"compound": "COc1cccc(C(=O)NCCCN2CCc3ccccc3C2)c1OC", "Percent Effect": -2.13}, {"compound": "CN1CCCN(c2nccc(-c3c[nH]nc3C3CCCCC3)n2)CC1", "Percent Effect": 14.1}, {"compound": "CC(=O)N1[C@@H](C(=O)NCC2CC2)C[C@@H]2CN(Cc3ccco3)C[C@@H]21", "Percent Effect": 0.523}, {"compound": "CCc1nc(C2CCCN2CCc2ccccn2)no1", "note": "(stereo not given)", "Percent Effect": -4.14}, {"compound": "Cc1cccc(C(=O)N2C[C@@H]3CCN(c4cccnc4)C[C@@H]3C2)c1", "Percent Effect": 3.96}, {"compound": "CN1CCN(C2CCN(CCOc3ccc(F)cc3)CC2)C1=O", "Percent Effect": -2.61}, {"compound": "CN1CCc2c(C#N)c(NCc3ccco3)n3cnnc3c2C1", "Percent Effect": 6.08}, {"compound": "CC1(C)CN(C(=O)NCCc2ccn(-c3ccccc3)n2)CCO1", "Percent Effect": 2.57}, {"compound": "CN(C)S(=O)(=O)N1CCN(c2ccnc(N3CCCC3)n2)CC1", "Percent Effect": -2.66}, {"compound": "Cc1cccc(-c2noc(CN3CCCC(Cn4cncn4)C3)n2)c1", "note": "(stereo not given)", "Percent Effect": -2.23}]}, {"target": "Shiga toxin 2 (Escherichia coli O157:H7) (UniProt P09385+P09386)", "experiment": "E. coli 0.157:H7 Shiga Toxin SOP - stx2 screening assay", "assay_type": "functional", "design": "scale not given: direction of the effect not stated beside the values", "conditions": "30 µM", "units": {"Percent Effect": "%"}, "values": [{"compound": "O=C(CCCNC(=O)C1CC1)Nc1cnn(-c2ccccc2Cl)c1", "Percent Effect": -29.3}, {"compound": "CC(O)CN1CCC(CNCc2ccc(S(C)(=O)=O)cc2)CC1", "note": "(stereo not given)", "Percent Effect": -4.03}, {"compound": "COc1ncccc1NC(=O)C1CCS(=O)(=O)C1", "note": "(stereo not given)", "Percent Effect": -37.8}, {"compound": "O=C(c1cccs1)N1CCC2(C1)c1ccccc1S(=O)(=O)N2CC1CC1", "note": "(stereo not given)", "Percent Effect": 6.62}, {"compound": "CC(C)N1CCC(CNCc2c[nH]nc2C(C)(C)C)C1", "note": "(stereo not given)", "Percent Effect": 11.2}, {"compound": "CCn1cc(CN2CCCn3nc(CNC(=O)C4CCC4)cc3C2)cn1", "Percent Effect": -31}, {"compound": "COCCCC1CCCN(C(=O)CCc2cc(O)no2)C1", "note": "(stereo not given)", "Percent Effect": -0.726}, {"compound": "COCC1CCN(c2cc(C3CN(C)CCO3)nc(C)n2)CC1", "note": "(stereo not given)", "Percent Effect": -3.4}, {"compound": "Cc1ccccc1N1CCCN(C(=O)CCCS(N)(=O)=O)CC1", "Percent Effect": -25.7}, {"compound": "CCOc1ccc(CNCCCn2ccnc2)cc1Br", "Percent Effect": -77.4}, {"compound": "Cc1ccc(N2CCC3(CC2)CC(OCC(=O)N(C)C)CO3)nn1", "note": "(stereo not given)", "Percent Effect": -23.3}, {"compound": "Cc1cnn(CC2CCCCN2CCn2cncn2)c1", "note": "(stereo not given)", "Percent Effect": -38}, {"compound": "CNC(=O)C1CCN(C(=O)c2cccn2Cc2cccs2)CC1", "Percent Effect": 11.1}, {"compound": "Cc1cccc(N2CCN(CCCNC(=O)c3nccn3C)CC2)c1", "Percent Effect": -11.1}, {"compound": "Cn1cccc1C(=O)N1CC[C@H]2C[C@@H](c3ccncn3)O[C@@H]2C1", "Percent Effect": 7.29}, {"compound": "Cc1nc(COc2cccc(C#N)c2)no1", "Percent Effect": 0.222}, {"compound": "COC[C@@]12CCO[C@@H]1CCN(C(=O)COc1ccccc1OC)C2", "Percent Effect": 19.5}, {"compound": "Cn1c(Nc2cn[nH]c2)c(C#N)c(=O)n(C)c1=O", "Percent Effect": -19.1}, {"compound": "COc1ccccc1CC(=O)NCc1c(C)nc2cc(=O)[nH]n2c1C", "Percent Effect": 13.6}, {"compound": "c1ccc2cc(OCCN3CCn4c(nnc4C4CC4)C3)ccc2c1", "Percent Effect": -16.6}, {"compound": "O=C(NCCc1coc(-c2ccc(F)cc2)n1)NC1CCC(O)CC1", "note": "(stereo not given)", "Percent Effect": -24.9}, {"compound": "CC(C)(C)c1cnc(CN2CCC[C@H]2CO)o1", "Percent Effect": -5.47}, {"compound": "Cc1cnn(CC2CN(CC(=O)N(C)c3nccs3)CCO2)c1", "note": "(stereo not given)", "Percent Effect": 11}, {"compound": "CCn1cnnc1C1CCN(C(=O)COc2ccccc2)CC1", "Percent Effect": -10}, {"compound": "CC(C)c1cc(NC(=O)CN2CCc3c(nc(C(C)C)n3C)C2)on1", "Percent Effect": -13.4}, {"compound": "Fc1cccc(N2CCCC3(C2)CN(c2ncccn2)CCO3)c1", "note": "(stereo not given)", "Percent Effect": -2.38}, {"compound": "Cc1ccoc1C(=O)NC1CCN(Cc2csc3c(F)cccc23)CC1", "Percent Effect": -64.2}, {"compound": "COc1ccc(OCc2sc(C3(O)CCCNCC3)nc2C)cc1", "note": "(stereo not given)", "Percent Effect": 7.21}, {"compound": "CCn1cc2c(n1)CN(CC1CC1)CC2COCC1CC1", "note": "(stereo not given)", "Percent Effect": -2.1}, {"compound": "Cc1cc2c(=O)n3c(nc2s1)CCN(C(=O)c1scnc1C)CC3", "Percent Effect": 0.428}, {"compound": "COc1cccc(C(=O)NCCCN2CCc3ccccc3C2)c1OC", "Percent Effect": -9.33}, {"compound": "CN1CCCN(c2nccc(-c3c[nH]nc3C3CCCCC3)n2)CC1", "Percent Effect": -32.4}, {"compound": "CC(=O)N1[C@@H](C(=O)NCC2CC2)C[C@@H]2CN(Cc3ccco3)C[C@@H]21", "Percent Effect": -11.8}, {"compound": "CCc1nc(C2CCCN2CCc2ccccn2)no1", "note": "(stereo not given)", "Percent Effect": -69}, {"compound": "Cc1cccc(C(=O)N2C[C@@H]3CCN(c4cccnc4)C[C@@H]3C2)c1", "Percent Effect": -5.99}, {"compound": "CN1CCN(C2CCN(CCOc3ccc(F)cc3)CC2)C1=O", "Percent Effect": -5.38}, {"compound": "CN1CCc2c(C#N)c(NCc3ccco3)n3cnnc3c2C1", "Percent Effect": -1.51}, {"compound": "CC1(C)CN(C(=O)NCCc2ccn(-c3ccccc3)n2)CCO1", "Percent Effect": 16.6}, {"compound": "CN(C)S(=O)(=O)N1CCN(c2ccnc(N3CCCC3)n2)CC1", "Percent Effect": -41.2}, {"compound": "Cc1cccc(-c2noc(CN3CCCC(Cn4cncn4)C3)n2)c1", "note": "(stereo not given)", "Percent Effect": -1.3}]}]}
